What all share (assay): NCI-60 one-dose screen, 48 h (100 = growth as untreated, 0 = no growth, -100 = all killed)
In test [1] the test system is HCT-15 colon. Conditions: 10 µM unless noted.
Test [2] relates to HT29 colon. Conditions: 10 µM unless noted.
For test [3], the system named is SNB-75 CNS. Conditions: 10 µM unless noted.
Test [4] has as its system SNB-19 CNS. Conditions: 10 µM unless noted.
Test [5] has as its system U251 CNS. Conditions: 10 µM unless noted.
The subject of test [6] is PC-3 prostate. Conditions: 10 µM unless noted.
Test [7] has as its system SK-MEL-5 melanoma. Conditions: 10 µM unless noted.
The test system of test [8] is UACC-62 melanoma. Conditions: 10 µM unless noted.
Test [9] has as its system LOX IMVI melanoma. Conditions: 10 µM unless noted.
For test [10], the system named is SK-MEL-28 melanoma. Conditions: 10 µM unless noted.
The subject of test [11] is EKVX NSCLC. Conditions: 10 µM.
Test [12] concerns SN12C renal. Conditions: 10 µM unless noted.
The test system of test [13] is UO-31 renal. Conditions: 10 µM unless noted.
Test [14] deals with TK-10 renal. Conditions: 10 µM unless noted.
For test [15], the system named is ACHN renal. Conditions: 10 µM unless noted.
Test [16] relates to CAKI-1 renal. Conditions: 10 µM unless noted.
In test [17] the test system is A498 renal. Conditions: 10 µM unless noted.
Test [18] deals with CCRF-CEM leukemia. Conditions: 10 µM.
Test [19] deals with MOLT-4 leukemia. Conditions: 10 µM unless noted.
For test [20], the system named is SK-MEL-2 melanoma. Conditions: 10 µM unless noted.

Structures are written as SMILES. The panel holds about 83,000 compounds, 20% with a hit somewhere; the sample as a whole holds those more often.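 Growth was measured after 48 h exposure to one concentration of compound in 96-well plates. Values under 10 count as active.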 Values without a mark were called inactive. Activity calls are given as the source filed them.

Regarding `CCc1ccc(C(=Nc2ccc(N(C)C(=O)CN3CCN(C)CC3)cc2)c2c(O)[nH]c3ccc(C(=O)OC)cc23)cc1`, the growth in test [1] was -73.2% (active); in test [2] it was -66.3% (active); in test [3], -97.3% (active); in [4], -84.9% (active); in test [5], -75.1% (active); in [6], -60.9% (active). In addition, the growth in [7] was -98.1% (active); in [8], -57.5% (active); in test [9] it was -93.9% (active); in test [10], -87.3% (active); in test [11], -17.4% (active); in test [12] it was -57.4% (active). For the same compound, the growth in test [13] is -94.9% (active); in test [14], -64.7% (active); in test [15] it was -69.1% (active); in test [16], -82.9% (active); in [17], -82.2% (active); in test [18], -15.5% (active). Also, in test [19], the growth was -37.6% (active).

Consider `C/C=C/C/C=C/[C@H](C)C[C@H](O)[C@@H]1C[C@@H]2O[C@H]2/C=C/[C@@H]2OC(C)(C)O[C@H]2/C=C/C[C@H](C)CC(=O)O1`, for which the growth in [1] was 19.7%; in [2], 28.1%; in test [3], 36.3%; in [4], 62.2%; in [5], 30%; in [6], 57.8%. Besides, the growth in [7] is 31%; in test [8], 8.91% (active); in [9] it was 44.3%; in test [10] it was 59.3%; in [11], 67.2%; in test [12] it was 38.2%. Besides, the growth in [13] was 5.37% (active); in [14] it was 18.8%; in test [15], 38.4%; in test [16], 19.2%; in test [17], 96.5%; in [18], 24.7%. Moreover, the growth in test [19] was 34.6%.

Take `CC1=C(C)C(=O)C(C(C)C2=C(C)C(=O)C(C)=C(C)C2=O)=C(C)C1=O`: the growth in test [1] was 99.7%; in test [2], 68.7%; in test [3], 96.6%; in test [4] it was 99%; in test [5] it was 81%; in [6] it was 52.4%. Further, the growth is 75% in test [7]; 85% in test [8]; 81% in test [9]; 117% in test [10]; 61.7% in [11]; 120% in test [12]. Also, the growth was 83.8% in test [13]; 75.7% in [14]; 110% in test [15]; 142% in test [16]; 84.6% in test [17]; 67.4% in test [18]. Further, the growth in test [19] is 32.9%.

As for `CC(C)(C)c1cc(C[P+](c2ccc(Cl)cc2)(c2ccc(Cl)cc2)c2ccc(Cl)cc2)cc(C(C)(C)C)c1O`, the growth in [1] was 99.1%; in [2] it was 56.9%; in [3] it was 87.2%; in test [4], 98%; in [5], 85.4%; in [6], 70%. Also, the growth was 85.8% in test [7]; 81.6% in test [8]; 92.6% in test [9]; 88% in test [10]; 91.6% in [12]; 64.4% in test [13]. Further, the growth in [14] was 105%; in test [15], 98.7%; in [16], 84.2%; in [17], 98.5%; in [19], 35.7%.

On to `Cc1ccccc1-n1c(C)nc2cc(NC(=O)c3ccc(Cl)cc3)ccc2c1=O`, for which the growth was 63.7% in test [1]; 62.9% in test [2]; 103% in [3]; 75.9% in [4]; 77.6% in test [5]; 61.2% in test [6]. Also, the growth was 0.858% (active) in [7]; 42.2% in [8]; 69.4% in test [9]; 79.5% in [10]; 51.5% in test [11]; 68.6% in test [12]. Also, the growth in test [13] is 77.8%; in [15], 48.1%; in test [16], 58.8%; in test [17], 60.6%; in [18], 52.7%; in test [19], 71.7%.

As for `Cc1nc(NC(=O)NC2CCCCC2)sc1C(=O)NN`, the growth in [1] is 91.5%; in test [2] it was 95.5%; in test [3], 110%; in test [4], 102%; in test [5], 98.5%; in test [7], 106%. For the same compound, the growth in [8] was 90.8%; in test [9], 93.5%; in test [10] it was 102%; in test [20] it was 21.7%; in test [11], 119%; in test [12] it was 106%. Further, the growth in test [13] is 84%; in test [14] it was -14.2% (active); in [15], 97.8%; in [16], 132%; in [17], 118%; in [18], 112%.

`N=C(c1ccccc1)N(Cc1ccccc1)Cc1ccccc1`: the growth in test [1] was 74.8%; in test [2] it was 53.4%; in [3] it was 97.7%; in test [4], 99.8%; in test [5], 96.7%; in test [6], 81.5%. For the same compound, the growth in test [7] was 104%; in test [8], 87.3%; in test [10], 98.8%; in test [12], 98.8%; in test [13], 72.6%; in test [14] it was 106%. In addition, the growth was 93.7% in test [15], 89.8% in test [16], 96% in test [17] and 86.3% in [19].

Take `N#Cc1ccc(NC2c3ccccc3CC2O)cc1` (centres undefined): the growth in [1] was 101%; in test [2], 110%; in test [3], 91.5%; in test [4], 109%; in test [5], 113%; in test [6], 98.8%. In addition, the growth is 102% in test [7]; 99.1% in [8]; 109% in test [10]; 114% in test [11]; 107% in test [12]; 83.1% in test [13]. Moreover, the growth in [14] was 119%; in test [15], 104%; in test [16] it was 106%; in test [17] it was 115%; in test [18], 94.6%; in test [19], 91.5%.

The record behind these values is PubChem BioAssay (NCI).
